# Measured values: PubChem BioAssay AID2501 (Southern Research Specialized Biocontainment Screening …, 2010)
# In all, about 2,200 compounds went through this assay and about 1,200 (55%) were called active. No cut-off is given here; in the data, nearly all actives have IC50 up to about 92 µM. So high a share suggests a set chosen from earlier hits. Some of the results follow.
# Test: counter assay for TAg ATPase ADP read-out – biochemical, ADP-Hunter, fluorescence, counter-screen (AID 2501);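 note: purified T antigen ATPase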
# Conditions: series mostly up to 100 µM
row,Structure (SMILES),IC50
1,COc1cc(/C=N/NC(=O)c2cccc([N+](=O)[O-])c2)ccc1O,2.38 µM (active)
2,O=C(CCN1C(=O)c2ccccc2S1(=O)=O)NCc1ccco1,inactive
3,CCOC(=O)C1(Cc2ccccc2)CCN(Cc2cnn(C(C)C)c2)CC1,26.4 µM (active)
4,CCCCCCNC(=O)N[C@H](C(=O)NCCC[C@H]1CN2C(=NC[C@H]2C)N1CCC(c1ccccc1)c1ccccc1)C(C)O (stereo partly specified),inactive
5,Cc1cc(-c2nnc(SCc3ccccn3)o2)no1,inactive
6,CN(C)c1ccc(NC(=O)CN2C(=O)CC(c3ccccc3)=Nc3ccccc32)cc1,5.09 µM (active)
7,O=C(Nc1cccc(NC(=O)c2ccco2)c1)c1ccc([N+](=O)[O-])cc1,inactive
8,CN1C(=O)NC(c2ccc(O)cc2)C2=C1CN(c1ccc(O)cc1)C2=O (stereo unspecified),4.84 µM (active)
9,O=c1c2ccccc2sn1-c1nccs1,14.1 µM (active)
10,CN(Cc1ccco1)S(=O)(=O)c1nnc(NC(=O)c2cccc(Cl)c2)s1,inactive
11,COc1ccc(C(=O)CCNc2ccc(C)c(Cl)c2)cc1,inactive
12,Cc1c(NC(=O)C(C)OC(=O)/C=C/c2ccco2)c(=O)n(-c2ccccc2)n1C (stereo unspecified),inactive
13,CCOc1ccc(/C=N/NC(=O)CSc2ccccn2)cc1O,2.66 µM (active)
14,COc1ccccc1C(C)NS(=O)(=O)c1cccs1 (stereo unspecified),inactive
15,Cc1ccc(S(=O)(=O)N2CCCOC2CNC(=O)C(=O)NCCc2c[nH]c3ccccc23)cc1 (stereo unspecified),inactive
16,O=C1NC(=O)/C(=C/c2ccc(O)cc2)S1,5.07 µM (active)
17,Nc1ccc(O)c(C(=O)O)c1,8.29 µM (active)
18,O=c1cc(-c2ccccc2Cl)oc2cc(O)cc(O)c12,inactive
19,N#C/C(C(=O)Nc1ccc(Cl)cc1)=C(/S)Nc1ccccc1,21.8 µM (active)
20,COc1cc(/C=C2\N=C3CCCCCN3C2=O)ccc1O,3.83 µM (active)
21,COCCCn1c(=O)c2ccccc2n2c(=S)[nH]nc12,8.77 µM (active)
22,COc1ccc(C2CC(=O)C(C(c3ccc(O)cc3)C3C(=O)CC(c4ccc(OC)cc4)CC3=O)C(=O)C2)cc1 (stereo unspecified),inactive

row,Structure (SMILES),IC50
1,Cc1c(NC(=O)CN2CCN(c3ccc(O)cc3)CC2)c(=O)n(-c2ccccc2)n1C,8.18 µM (active)
2,Cc1nc(Cl)cc(N/N=C/c2ccc(O)cc2)n1,4.8 µM (active)
3,COc1ccccc1N1CCN(C(=O)C2CCN(S(=O)(=O)c3ccc(C)cc3)CC2)CC1,inactive
4,Cc1ccc(C(C(=O)NCc2ccc(F)cc2)N(CCCO)C(=O)C2COc3ccccc3O2)o1 (stereo unspecified),inactive
5,Oc1ccc(N2CCN(C(=S)NCCc3ccccc3)CC2)cc1,3.15 µM (active)
6,COC(=O)CN(c1ccccc1F)S(=O)(=O)c1ccccc1,inactive
7,Cc1cc(C(F)(F)F)nc2c(Cl)c(C(C)(C)C)nn12,inactive
8,CCCCn1c(-c2cccc3ccccc23)nc2cc3[nH]c(=O)c(C(C)C)nc3cc21,inactive
9,O=C(Nc1ccc(O)cc1)/C(=C/c1ccco1)NC(=O)c1ccccc1,3.43 µM (active)
10,O=C1/C(=C/c2ccncc2)SC(=S)N1Nc1ccccc1,77.6 µM (active)
11,Cc1ccc(C)n1/N=C1/NC(=O)CS1,inactive
12,OCCNc1nc(Nc2ccc(O)cc2)nc2ccccc12,2.57 µM (active)
13,COc1cc(/C=N/NC(=O)CNc2n[nH]c(=O)[nH]c2=O)ccc1O,2.93 µM (active)
14,Cn1ncc2nnn(-c3ccccc3)c(=O)c21,inactive
15,COc1cc(-c2cc(=O)c3c(O)c(OC)c(OC)c(O)c3o2)ccc1O,inactive
16,O=C1ON=C(c2ccccc2)/C1=C/c1ccc(O)c(O)c1,7.26 µM (active)
17,O=C(O)CN1C(=O)/C(=C\c2cc([N+](=O)[O-])ccc2OCc2ccccc2Cl)SC1=S,inactive
18,CN=c1scc(C)n1/N=C/c1ccc(O)cc1O,3.58 µM (active)
19,O=C1NN(c2ccccc2)C(=O)/C1=C\c1ccc(-c2cc([N+](=O)[O-])ccc2O)o1,6.89 µM (active)
20,CCN(CC)c1ccc(NC(=O)c2cc3c(OC)cccc3[nH]2)cc1,inactive
21,COC(=O)/C=C1/N/C(=N\c2nc(C)cc(C)n2)N(c2ccc(Cl)cc2)C1=O,inactive
22,CCOC(=O)N1CCC(NC(=O)c2cnn3c2NC(c2ccco2)CC3C(F)(F)F)CC1 (stereo unspecified),inactive

row,Structure (SMILES),IC50
1,CCNc1nc(NCC)nc(N/N=C/c2ccc(O)c(OC)c2)n1,5.21 µM (active)
2,CN(C)CCN(C(=O)c1ccccc1Cl)c1nc2c(Cl)cccc2s1,inactive
3,O=C(N/N=C/c1ccc(O)c(O)c1)c1ccc(CSc2cccc3cccnc23)cc1,29 µM (active)
4,CCC1CCCCN1S(=O)(=O)c1ccc(NC(=O)c2nc(S(C)(=O)=O)ncc2Cl)cc1 (stereo unspecified),inactive
5,Cc1cc2c(N)cccc2nn1,inactive
6,COc1ccc(N2CCN(C(CNC(=O)C3CCCCC3)c3cccnc3)CC2)cc1 (stereo unspecified),9.65 µM (active)
7,Cc1cc(S(=O)(=O)Nc2c(C)nc3nc[nH]n3c2=O)ccc1F,inactive
8,COc1cc(/C(C)=N/NC(=O)CSc2nc3ccccc3[nH]2)ccc1O,6.48 µM (active)
9,CCC(C)NC(=O)CC(c1ccccc1)c1cc(C)ccc1O (stereo unspecified),inactive
10,COc1cc(/C=N/NC(=O)C2=NNC(=O)C2C)ccc1O (stereo unspecified),6.5 µM (active)
11,COc1ccccc1Nc1nc(C)cs1,inactive
12,C/C(CCc1ccccc1)=N\NC(=S)NCCc1ccccc1,inactive
13,CCOc1cc(/C=N/Nc2ncnc(Cl)c2N)ccc1O,3.29 µM (active)
14,O=C1OCC/C1=C\c1ccc(O)cc1,7.82 µM (active)
15,O=S(=O)(O)c1cccc2c(N=Nc3ccc(O)c4ncccc34)cccc12,inactive
16,O=C(CN1C(=O)/C(=C\c2ccco2)SC1=S)Nc1ccc(O)cc1C(=O)O,inactive
17,OCc1ccccc1SSc1ccccc1CO,inactive
18,O=C1CC(=O)N(Cc2ccco2)C(=O)N1,inactive
19,O=C(/C=C/c1cccc(Cl)c1)c1ccc([N+](=O)[O-])o1,inactive
20,CCN(CC(=O)NC(C)C)C(=O)Cc1ccc(C)c(C)c1,inactive
21,O=C(Nc1ccc(O)cc1)/C(=C\c1cccs1)NC(=O)c1ccccc1,8.43 µM (active)
22,CNc1nc(-c2ccccc2)[n+](-c2ccc(C)cc2)s1,18.6 µM (active)

row,Structure (SMILES),IC50
1,COc1cc(/C=N/NC(=O)c2cnccn2)ccc1O,3.09 µM (active)
2,COc1cccc(/C=N/N2CCN(c3ccncc3S(=O)(=O)N3CCCCC3)CC2)c1,inactive
3,CCN(CC)c1ccc(NC(=O)CSc2nc3nc(C)cc(C)c3c(=O)[nH]2)cc1,6.75 µM (active)
4,COc1ccc(NC2CCCN(C(=O)CSc3ccccc3)C2)cc1 (stereo unspecified),4.76 µM (active)
5,CN(C)c1ccc(NC(=O)CC2NCCNC2=O)cc1 (stereo unspecified),4.71 µM (active)
6,O=C1NN(c2ccccc2)C(=O)/C1=C/c1ccc(-c2ccc(C(=O)O)cc2)o1,13.4 µM (active)
7,COc1cc(-c2cc(=O)c3ccccc3o2)ccc1O,3.14 µM (active)
8,Cc1ccc(-c2c3c([nH]c(=S)c2C#N)CCCC3)o1,inactive
9,O=c1[nH]c(=O)c2nnc(N/N=C\c3ccc(O)cc3)nc2[nH]1,7.96 µM (active)
10,Cc1cc(-c2n[nH]c(=S)n2/N=C/C=C/c2ccco2)n[nH]1,97.4 µM (active)
11,CC(=O)N1c2c(cc(Br)cc2S(=O)(=O)N2CCCCC2)CC1C (stereo unspecified),inactive
12,COc1cc(SC)ccc1C(=O)N1CCN(Cc2ccccc2)CC1,inactive
13,CC(=O)c1sc2nsc(SCCN3CCOCC3)c2c1N,21.3 µM (active)
14,Nc1cccc2nsnc12,11 µM (active)
15,Cc1cccc(C(=O)Nc2ccc(C(=O)N/N=C/c3ccc4c(c3)OCO4)cc2)c1,inactive
16,Cc1ccc(-c2nnc(Nc3ccc(O)cc3)c3ccccc23)cc1S(=O)(=O)NCCO,5.63 µM (active)
17,Oc1ccc2c(c1)C1CCCC1(N1CCOCC1)O2 (stereo unspecified),inactive
18,O=[N+]([O-])c1cc(CN2CCCC2)c2cccnc2c1O,inactive
19,CCc1cc2c(Nc3ccc(O)cc3)nc(C)nc2s1,4.69 µM (active)
20,C/C(=N/NC(=O)Cc1c(C)[nH][nH]c1=O)c1ccc(O)cc1,9.47 µM (active)
21,C/C(=N\NC(=O)CSc1nc2ccccc2o1)c1ccc(O)cc1,6.4 µM (active)
22,Cc1ccc(C)c(S(=O)(=O)Nc2ccc(O)cc2)c1,6.11 µM (active)

row,Structure (SMILES),IC50
1,CCn1c2ccccc2c2cc(NC(=O)CSc3nnc(C4CC4)n3Cc3ccco3)ccc21,inactive
2,Cc1ccc(S(=O)(=O)N2[C@@H](c3ccc(Cl)cc3)C(C(=O)O)=CC[C@H]2c2ccc(Cl)cc2)cc1,inactive
3,Cc1cc(OCC(=O)N(C)c2ccccc2)cc2c1C(=O)CC(C)(C)O2,inactive
4,C=CCSc1nc(N)c(NC(=O)c2ccco2)c(=O)[nH]1,inactive
5,CC(=O)Oc1cc2oc(=O)cc(C)c2cc1OC(C)=O,10.8 µM (active)
6,COc1cc2c(cc1OC)C[N+](C)(C)CC2,72.6 µM (active)
7,Cc1ccn2cc(-c3ccc(O)c(O)c3)nc2c1,7.1 µM (active)
8,O=c1[nH]sc2ccccc12,inactive
9,O=C(N/N=C/c1ccc(O)cc1O)/C(=C/c1ccccc1)CCO,11.2 µM (active)
10,CCN(C(=O)CN1CCN(c2cccc(Cl)c2)CC1)c1c(N)n(Cc2ccccc2)c(=O)[nH]c1=O,inactive
11,Cc1cc(-c2ccc(N=Nc3c(S(=O)(=O)O)cc4cc(S(=O)(=O)O)cc(N)c4c3O)c(C)c2)ccc1N=Nc1c(S(=O)(=O)O)cc2cc(S(=O)(=O)O)cc(N)c2c1O,11.5 µM (active)
12,O=C1CCCN1CCCNC(=S)Nc1ccc(Nc2ccccc2)cc1,6.41 µM (active)
13,COc1cc(/C=C/C(=O)c2ccc([N+](=O)[O-])o2)ccc1O,5.19 µM (active)
14,Nc1ccc(OCC(O)C[n+]2ccc(CCS(=O)(=O)[O-])cc2)cc1 (stereo unspecified),4.65 µM (active)
15,CCN(CC)CCNC(=O)CCCCn1c(=S)[nH]c2c([nH]c3ccc(OC)cc32)c1=O,4.99 µM (active)
16,O=C(CCN1C(=O)C2CCCCC2C1=O)N1CCN(S(=O)(=O)c2cccc(F)c2)CC1 (stereo unspecified),inactive
17,CCOc1c(Br)cc(CNc2ccc(N3CCN(C(C)=O)CC3)cc2)cc1OC,7.66 µM (active)
18,O=[N+]([O-])c1c(Nc2cccc(O)c2)cc(Cl)c2nonc12,inactive
